{"source": "PubChem BioAssay (EPA / NIEHS)", "note": "Activity calls are given as the source filed them. The calls were made as follows: active = hit-call score of the fitted dose curve at least 0.9, where 1 is the maximum; inactive = score below 0.9."}
{"read-out": "TIMP metallopeptidase inhibitor 2 (TIMP2), TIMP2 (gene 7077)", "assay": "BSK_KF3CT_TIMP2: BioMAP Diversity Plus: KF3CT Assay for TIMP metallopeptidase inhibitor 2 (TIMP2) Biomarker Activity (AID 2283071)", "details": "primary human keratinocytes with fibroblasts; actives raise or lower the signal", "how_it_was_run": "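Co-culture of human primary keratinocytes and foreskin fibroblasts, measured 24 h after chemical dosing. TIMP-2 quantified by ELISA and fitted in both directions relative to DMSO. Cytotoxicity checked in parallel cultures by SRB total-protein staining.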"}
{"smiles": "Clc1ccccc1Cl", "outcome": "inactive"}
{"smiles": "O=Cc1ccco1", "outcome": "inactive"}
{"smiles": "Oc1ccc2ccc3cccc4ccc1c2c34", "AC50": "31.3 µM (active)"}
{"smiles": "Nc1ccc([N+](=O)[O-])cc1", "outcome": "inactive"}
{"smiles": "CC(C)(O)c1cnn2c(-c3ccc(F)c(-c4c(F)cccc4C#N)c3)cnc2n1", "AC50": "31 µM (active)"}
{"smiles": "N#CC(Br)(Br)C(N)=O", "outcome": "inactive"}
{"smiles": "CCCCOC(=O)c1ccccc1C(=O)OCc1ccccc1", "outcome": "inactive"}
{"smiles": "COP(=S)(OC)SCN1C(=O)c2ccccc2C1=O", "outcome": "inactive"}
{"smiles": "C1=Cc2cccc3cccc1c23", "outcome": "inactive"}
{"smiles": "C[C@]12C=CC3=C4CCC(=O)C=C4CC[C@H]3[C@@H]1CC[C@@H]2O", "outcome": "inactive"}
{"smiles": "CC(C)N(Cc1ccccc1)C(=O)C(C)(C)C", "outcome": "inactive"}
{"smiles": "O=[N+]([O-])C(Br)(CO)CO", "AC50": "28.5 µM (active)"}
{"smiles": "O=C(Oc1ccc(Br)cc1)N1CCN2CCC1CC2", "outcome": "inactive"}
{"smiles": "CC(C)COC(=O)c1ccccc1C(=O)OCC(C)C", "outcome": "inactive"}
{"smiles": "Cc1ccc(N)c(N)c1", "outcome": "inactive"}
{"smiles": "OCCCBr", "outcome": "inactive"}
{"smiles": "CCN(CC)N=O", "outcome": "inactive"}
{"smiles": "C[N+](C)(C)CC1CO1", "note": "(stereo unspecified)", "outcome": "inactive"}
{"smiles": "Cc1cccc(N)c1N", "outcome": "inactive"}
{"smiles": "COC(=O)c1ccccc1N", "outcome": "inactive"}
{"smiles": "ClC1=C(Cl)C2(Cl)C3C(Cl)C=CC3C1(Cl)C2(Cl)Cl", "note": "(stereo unspecified)", "AC50": "24.6 µM (active)"}
{"smiles": "Clc1ccc(Cl)c(Cl)c1", "outcome": "inactive"}
{"smiles": "ClCCOCCCl", "outcome": "inactive"}
{"smiles": "c1ccc2c(c1)oc1ccccc12", "outcome": "inactive"}
{"smiles": "Nc1ccc(Cc2ccc(N)cc2)cc1", "outcome": "inactive"}
{"smiles": "CN(C)C(=O)Nc1ccc(Cl)cc1", "outcome": "inactive"}
{"smiles": "ClC1=C(Cl)[C@]2(Cl)[C@H]3[C@H]([C@@H]4C=C[C@H]3C4)[C@@]1(Cl)C2(Cl)Cl", "AC50": "20 µM (active)"}
{"smiles": "O=C(O)C1C2CCC(O2)C1C(=O)O", "note": "(stereo unspecified)", "outcome": "inactive"}
{"read-out": "Transforming growth factor beta 1 (TGFb1), TGFB1 (gene 7040)", "assay": "BSK_KF3CT_TGFb1: BioMAP Diversity Plus: KF3CT Assay for Transforming growth factor beta 1 (TGFb1) Biomarker Activity (AID 2283072)", "details": "primary human keratinocytes with fibroblasts; actives raise or lower the signal", "how_it_was_run": "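Human keratinocyte/foreskin fibroblast co-culture; TGF-b1 measured by ELISA 24 h after dosing, fitted bidirectionally versus DMSO. Cytotoxicity checked in parallel cultures by total protein (SRB staining, 560 nm).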"}
{"smiles": "Clc1ccccc1Cl", "outcome": "inactive"}
{"smiles": "O=Cc1ccco1", "outcome": "inactive"}
{"smiles": "Oc1ccc2ccc3cccc4ccc1c2c34", "AC50": "31.7 µM (active)"}
{"smiles": "Nc1ccc([N+](=O)[O-])cc1", "outcome": "inactive"}
{"smiles": "CC(C)(O)c1cnn2c(-c3ccc(F)c(-c4c(F)cccc4C#N)c3)cnc2n1", "AC50": "36 µM (active)"}
{"smiles": "N#CC(Br)(Br)C(N)=O", "outcome": "inactive"}
{"smiles": "CCCCOC(=O)c1ccccc1C(=O)OCc1ccccc1", "outcome": "inactive"}
{"smiles": "COP(=S)(OC)SCN1C(=O)c2ccccc2C1=O", "outcome": "inactive"}
{"smiles": "C1=Cc2cccc3cccc1c23", "outcome": "inactive"}
{"smiles": "C[C@]12C=CC3=C4CCC(=O)C=C4CC[C@H]3[C@@H]1CC[C@@H]2O", "outcome": "inactive"}
{"smiles": "CC(C)N(Cc1ccccc1)C(=O)C(C)(C)C", "outcome": "inactive"}
{"smiles": "O=[N+]([O-])C(Br)(CO)CO", "AC50": "32 µM (active)"}
{"smiles": "O=C(Oc1ccc(Br)cc1)N1CCN2CCC1CC2", "outcome": "inactive"}
{"smiles": "CC(C)COC(=O)c1ccccc1C(=O)OCC(C)C", "outcome": "inactive"}
{"smiles": "Cc1ccc(N)c(N)c1", "outcome": "inactive"}
{"smiles": "OCCCBr", "outcome": "inactive"}
{"smiles": "CCN(CC)N=O", "outcome": "inactive"}
{"smiles": "C[N+](C)(C)CC1CO1", "note": "(stereo unspecified)", "outcome": "inactive"}
{"smiles": "Cc1cccc(N)c1N", "outcome": "inactive"}
{"smiles": "COC(=O)c1ccccc1N", "outcome": "inactive"}
{"smiles": "ClC1=C(Cl)C2(Cl)C3C(Cl)C=CC3C1(Cl)C2(Cl)Cl", "note": "(stereo unspecified)", "AC50": "14 µM (active)"}
{"smiles": "Clc1ccc(Cl)c(Cl)c1", "outcome": "inactive"}
{"smiles": "ClCCOCCCl", "outcome": "inactive"}
{"smiles": "c1ccc2c(c1)oc1ccccc12", "outcome": "inactive"}
{"smiles": "Nc1ccc(Cc2ccc(N)cc2)cc1", "outcome": "inactive"}
{"smiles": "CN(C)C(=O)Nc1ccc(Cl)cc1", "outcome": "inactive"}
{"smiles": "ClC1=C(Cl)[C@]2(Cl)[C@H]3[C@H]([C@@H]4C=C[C@H]3C4)[C@@]1(Cl)C2(Cl)Cl", "AC50": "22.4 µM (active)"}
{"smiles": "O=C(O)C1C2CCC(O2)C1C(=O)O", "note": "(stereo unspecified)", "outcome": "inactive"}
